Screen size: about 310,000 compounds; about 14,000 (4.5%) showed an effect of 50% or more. The effect is printed as a negative number. The entries come from a sample that favours strong results as a whole.
Each compound was assayed against human ether-à-go-go-related gene (hERG) potassium channel (human, UniProt Q12809) (assay: primary screen, population patch clamp on CHO cells stably expressing hERG; higher = less effect of the substance).
Description: Briefly, Chinese hamster ovary (CHO) cells stably expressing the hERG channel were dislodged from tissue culture flasks and dispensed into PPC plates. […] During the recording, background leak currents were estimated by a 100 ms step to -80 mV from an initial holding potential of -70 mV and subtracted from the subsequent current measurement. The campaign was conducted in two phases using slight differences in recording protocol. In the first phase, the initial voltage pulse used a 100 ms step to -30 mV from a holding potential of -70 mV, a 2 s conditioning step to +25 mV, and a 2 s test step to -30 mV. During the second phase of the screen, the potential during the conditioning step was raised to +45 mV. In both phases of the campaign, a secondary voltage pulse was applied using the same parameters as the second phase initial pulse. The initial and secondary pulses were applied in the absence of compound, and upon application of 1 μM and 10 μM test concentrations. […]
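Further: peak tail current of the secondary pulse compared with the same well before compound.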

human ether-à-go-go-related gene (hERG) potassium channel, sequence (Q12809 whole entry, looked up): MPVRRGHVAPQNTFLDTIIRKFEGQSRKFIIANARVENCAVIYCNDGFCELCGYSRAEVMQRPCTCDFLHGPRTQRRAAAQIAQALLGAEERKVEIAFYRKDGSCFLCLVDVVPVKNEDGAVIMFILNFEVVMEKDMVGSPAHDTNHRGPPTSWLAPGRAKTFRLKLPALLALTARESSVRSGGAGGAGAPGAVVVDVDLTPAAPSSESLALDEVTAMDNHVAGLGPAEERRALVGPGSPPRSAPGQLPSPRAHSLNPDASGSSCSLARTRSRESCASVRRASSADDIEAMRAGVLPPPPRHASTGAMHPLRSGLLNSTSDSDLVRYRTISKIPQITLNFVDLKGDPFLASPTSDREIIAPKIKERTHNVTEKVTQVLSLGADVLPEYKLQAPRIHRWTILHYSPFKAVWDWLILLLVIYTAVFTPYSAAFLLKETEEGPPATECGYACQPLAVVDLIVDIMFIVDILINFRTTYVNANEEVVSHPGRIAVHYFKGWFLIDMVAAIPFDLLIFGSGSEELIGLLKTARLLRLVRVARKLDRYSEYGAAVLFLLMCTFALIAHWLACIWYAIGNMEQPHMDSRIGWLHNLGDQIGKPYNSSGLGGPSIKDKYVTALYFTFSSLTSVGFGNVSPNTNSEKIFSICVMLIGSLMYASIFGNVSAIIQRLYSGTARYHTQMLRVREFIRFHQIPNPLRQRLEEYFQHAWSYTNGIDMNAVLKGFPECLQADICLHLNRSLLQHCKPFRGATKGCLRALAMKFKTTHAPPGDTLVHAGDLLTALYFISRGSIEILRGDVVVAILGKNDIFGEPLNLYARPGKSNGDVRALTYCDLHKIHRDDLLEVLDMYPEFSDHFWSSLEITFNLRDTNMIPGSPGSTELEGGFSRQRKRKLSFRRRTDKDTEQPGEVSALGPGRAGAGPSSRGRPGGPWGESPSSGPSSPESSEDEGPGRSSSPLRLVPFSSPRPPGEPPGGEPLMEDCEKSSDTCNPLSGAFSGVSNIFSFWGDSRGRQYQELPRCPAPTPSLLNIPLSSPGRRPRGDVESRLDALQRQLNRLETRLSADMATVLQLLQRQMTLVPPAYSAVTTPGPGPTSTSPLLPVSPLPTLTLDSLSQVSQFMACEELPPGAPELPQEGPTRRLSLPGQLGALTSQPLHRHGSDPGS

Structure (SMILES) | hERG current change (%, negative = inhibition) at 10uM [%]
C#CCOCCOCCOCCNc1nc(N2CCN(C(=O)Cn3cc(CCC[NH+]=C(N)N)nn3)CC2)nc(N2CCN(C(=O)[C@H](CCCC[NH3+])n3cc(CCCC)nn3)CC2)n1.[Cl-] | 7.39
CCOc1ccc(CNS(=O)(=O)c2c(C)nc3scc(C)n3c2=O)cc1OC | 8.99
Cc1ccc2sc(N(CCCN(C)C)C(=O)c3ccc(Br)s3)nc2c1C.Cl | -71.7
CN(CCOc1ccc(Cl)cc1)C(=O)c1cc(S(=O)(=O)N2CCOCC2)ccc1N1CCCC1 | -63.7
Fc1ccc(CSc2ccc3nnc(-c4cccs4)n3n2)cc1 | 17.1
Cc1ccc(Nc2nnc(SCc3cc(=O)n4cc(C)ccc4n3)s2)cc1 | -36.6
CCOC(=O)COn1c2c(c3c4no[n+]([O-])c4ccc31)CCCC2 | 3.89
Cc1ccc(C(C2=C(O)CC(C)(C)CC2=O)C2C(=O)CC(C)(C)CC2=O)s1 (stereo not drawn) | 14.9
CCOc1ccc(NCc2nnc(SCC(=O)Nc3cc(C)on3)n2-c2ccc(OC)cc2)cc1 | -4.02
COc1ccc(CN(C)C2CCN(C)CC2)cc1OC | 21.8
O=C(NCC1CCCO1)c1cnn2c(C(F)F)cc(C3CC3)nc12 (stereo not drawn) | -2.7
Cc1nc2cc(NS(=O)(=O)c3c(C)c(C)cc(C)c3C)ccc2s1 | 3.47
C/C(Cn1nc([N+](=O)[O-])cc1C)=N\NC(=O)COc1ccc(Cl)cc1Cl | -66.3
O=C(CCNS(=O)(=O)/C=C/c1ccccc1)NCCc1c[nH]c2ccccc12 | 3.88
Cc1ccc(S(=O)(=O)N2CCOCC2)cc1NC(=O)COC(=O)CCn1c(C)csc1=O | 2.85
O=C(Nc1nc(-c2ccc(Cl)cc2)cs1)c1cccnc1 | 5.68
COc1cc(C(=O)NC(C)c2ccc(-n3ccnc3)cc2)cc(OC)c1C (stereo not drawn) | -72.9
Clc1ccccc1N1CCN(Cc2c[nH]c3ccccc23)CC1 | -35.6
CCOCCN1CCN(c2c(CC)c(C)nc3cc(-c4cc(OC)cc(OC)c4)nn23)CC1 | -72.4
COc1cc(OC)cc(C(=O)N[C@H](C(=O)NCc2ccccc2)C(C)C)c1 | 7.08
O=C(COC(=O)c1cc([N+](=O)[O-])ccc1N1CCOCC1)Nc1cc(F)ccc1F | -49.8
O=C(COC(=O)COc1ccccc1[N+](=O)[O-])Nc1cccc(Br)c1 | 9.05
CC1CCC(C(C)C)C(OC(=O)Cn2c(-c3ccc(Br)cc3)[n+](C)c3ccccc32)C1.[Cl-] (stereo not drawn) | -78.3
O=C(NCc1ccc(F)cc1)C(=O)NCC1OCCN1C(=O)c1cccs1 (stereo not drawn) | -4.15

From PMC4336329 (PLoS ONE, 2015)
